Hit rate of the full screen: of about 2,300 compounds, about 1,200 (52%) were called active. About 34% were inconclusive and are not listed. The set was probably picked from earlier hits. The list shows a part of the results. Unmarked numbers belong to inactive results. The call rests on the fitted dose curve; in most records, active means well fitted inhibition curve with a large enough effect; inconclusive means small, poorly fitted or top-dose-only effect, or effect the other way; inactive means no such curve, though single readings can be large or run the other way.
test: Confirmation screen for delayed death inhibitors of the malarial parasite plastid, 48 hour incubation; further: nearly all actives have a fitted effect of over 65% in size; conditions: P. falciparum-infected erythrocytes, luciferase growth; series mostly up to 28.7 µM; activity change, negative = inhibition: at the top concentration
Excerpt: The goal of this screen is to discover new antimalarial compounds that act by inhibiting the development of the apicoplast in the malarial parasite Plasmodium falciparum. The biochemical processes that make this organelle essential for erythrocytic stage parasites are not well understood. However, antibiotics, such as azithromycin and tetracycline, which target the apicoplast translational machinery, have a potent antimalarial effect. […] We have developed a cell-based assay that measures parasite growth based on the expression of an integrated copy of a firefly luciferase reporter. To detect small molecules that cause this "delayed death phenotype, erythrocytes infected with the luciferase-expressing parasites were incubated with compounds for either one or two generations, corresponding to 48 and 96 hours, respectively. Compounds that inhibit parasite growth in the second generation, but not the first, should be enriched in antimalarials that target the apicoplast. Growth inhibition is detected by a decrease in luciferase activity. MLPCN Grant: R21 NS059500 Assay Provider: David Fidock and Eric Ekland, Columbia University Keywords: NIH Roadmap, MLPCN, MLI, MLSMR, qHTS, NCGC, qHTS, malaria, luciferase, viability
Four microliters of culture medium (RPMI 1640 with 0.5% w/v Albumax (GIBCO), 24 mM sodium bicarbonate and 10 ug/mL gentamycin) were dispensed by a Multi-drop Combi into white solid 1536-well plates (Grenier) and 23 nL compound was added by a pin tool. Four microliters of infected erythrocytes (2% hematocrit, 0.1% parasitemia final concentration) in culture medium were dispensed and the plates incubated for 48 hours at 37 C in 5% CO2. Two microliters of luciferase detection reagent was added and luminescence was detected by a ViewLux (PerkinElmer) reader.
On the % scale 0 is the no-effect control and ±100 the full control effect; potency means the concentration at half of the fitted maximal effect.

Compound | Potency | activity change, negative = inhibition
O=C(NC(=C(Cl)Cl)S(=O)(=O)c1ccc(Cl)cc1)c1ccccc1 | – | -9.33%
CCC(C(=O)O)C1OC(C(C)C(O)C(C)C(=O)C(CC)C2OC3(C=CC(O)C4(CCC(C)(C5CCC(O)(CC)C(C)O5)O4)O3)C(C)CC2C)C(C)CC1C (configuration not stated) | 0.251 µM (active) | –
COc1cccc(NC(=O)c2oc3ccccc3c2NC(=O)C2CC2)c1 | 15.8 µM (active) | –
Cc1ccc2c(c1)C1CC(C)(O2)N(c2cccc(C(=O)N3CCN(c4ccccn4)CC3)c2)C(=O)N1 (configuration not stated) | 12.6 µM (active) | –
Cc1ccc(S(=O)(=O)N2CCN(c3ccc(C(=O)N4CCOCC4)cc3[N+](=O)[O-])CC2)cc1 | 7.08 µM (active) | –
CN1c2ccccc2C(C)(C)C12CC(c1ccc(S(=O)(=O)N3CCCCC3)cc1)=NO2 (configuration not stated) | 5.62 µM (active) | –
N#C/C(=C\c1ccc(-c2ccc(C(=O)O)cc2)o1)C(=O)Nc1ccc(F)cc1 | 14.1 µM (active) | –
O=S(=O)(NCC(O)c1ccccc1)c1cc(Cl)sc1Cl (configuration not stated) | – | 4.3%
Cc1cccc(-n2ccc(=O)c(C(=O)Nc3ccc(S(=O)(=O)N4CCOCC4)cc3)n2)c1 | 11.2 µM (active) | –
O=C(NCc1cccc(Cl)c1)C1CCC(=O)N(CC2CCCCC2)C1 (configuration not stated) | 14.1 µM (active) | –
S=c1[nH]nc(COc2ccccc2)n1/N=C/C(Cl)=C/c1ccccc1 | 14.1 µM (active) | –
CCN(CC)S(=O)(=O)c1cc(NC(=O)C(C)OC(=O)c2[nH]c(C)c(C(C)=O)c2C)ccc1C (configuration not stated) | 4.47 µM (active) | –
CCOC(=O)C(=Cc1ccc(Br)cc1)C(=O)OCC | 10 µM (active) | –
O=C(CCC1N=C2c3ccccc3N=C(SCC(=O)NCc3ccco3)N2C1=O)NCc1ccco1 (configuration not stated) | – | -31.8%
CCOc1ccccc1NC(=S)N1CCN(c2cccc(OC)c2)CC1 | – | -10.4%
CC1=Nc2cc(C(=O)N3CCCC3)ccc2Sc2ccc(C)cc21 | 5.62 µM (active) | –
CC(C)(C)c1cc(C(=O)NNc2cccc(Cl)c2)n(Cc2ccccc2)n1 | 12.6 µM (active) | –
Cc1c(OCC(=O)NCc2cccnc2)ccc2c3c(c(=O)oc12)CCCC3 | 10 µM (active) | –
O=C(NC1CCC1)C1CCC(=O)N(Cc2ccccc2F)C1 (configuration not stated) | – | -11.4%
O=C(CSc1nc2cc([N+](=O)[O-])ccc2n1-c1ccccc1)NCc1ccc2c(c1)OCO2 | 11.2 µM (active) | –
COc1ccc(N2CCN(C(=O)CSc3nc4cc(OC)c(OC)cc4cc3C#N)CC2)cc1 | 7.94 µM (active) | –
COc1cc(NC(=O)C2CCN(S(=O)(=O)c3ccc(N4CCCC4=O)cc3)CC2)cc(OC)c1 | 14.1 µM (active) | –
Cc1c(/C=N/NC(=O)c2cccs2)c2ccccc2n1Cc1ccccc1Cl | 4.47 µM (active) | –
O=C(Cc1n[nH]c(=O)c2ccccc12)OCc1c(Cl)cccc1Cl | – | 24.5%

Compound | Potency | activity change, negative = inhibition
Cc1cccc(N2CCN(C3=NC(=O)C(Cc4ccccc4)S3)CC2)c1 (configuration not stated) | 1.78 µM (active) | –
CN1CCN(c2ncnc3c2c(-c2ccccc2)cn3-c2ccc(F)cc2)CC1 | 11.2 µM (active) | –
CN1CC2=Cc3ccccc3OC23Oc2ccccc2C=C3C1 | 3.98 µM (active) | –
Cc1cc(C)cc(NC(=O)c2cccnc2)c1 | – | -20.6%
CCCCSc1nnc(-c2cc3c(C(F)(F)F)nn(C)c3s2)n1C | 12.6 µM (active) | –
O=S(=O)(c1ccc(F)cc1)N1CCN(c2nc(-c3ccc(F)cc3)cs2)CC1 | 14.1 µM (active) | –
Cc1c(NC(=S)NC(=O)C(C)(C)C)c(=O)n(-c2ccccc2)n1C | – | 4.84%
O=C1NC(=S)S/C1=C\C=C\c1ccc([N+](=O)[O-])o1 | 1.78 µM (active) | –
CCOc1ccccc1CN1CCN(Cc2ccc3cccc(OC)c3n2)CC1CCO (configuration not stated) | 14.1 µM (active) | –
O=C(NCc1ccco1)c1cc2sccc2n1Cc1ccc(F)cc1 | 12.6 µM (active) | –
CC1CCN(CCNC(=O)C2CCN(S(=O)(=O)c3cccc4nsnc34)CC2)CC1 | 14.1 µM (active) | –
CCCc1nnc(NC(=O)CCC(=O)N2CCN(Cc3ccc(Cl)cc3)CC2)s1 | 12.6 µM (active) | –
C[C@H](NC(=O)c1nc[nH]c1C(=O)N[C@H](C)c1ccccc1)C(=O)OCc1ccccc1 | – | -22.9%
CCN1CCN(c2ccc(NC(=O)c3ccc([N+](=O)[O-])o3)cc2Cl)CC1 | 7.94 µM (active) | –
Fc1ccc(CNc2ccc(N3CCN(Cc4ccccc4)CC3)cc2)cc1 | 12.6 µM (active) | –
O[C@@H]1[C@@H](O)C=C2CCN3Cc4cc5c(cc4[C@H]1C23)OCO5 (some centres not stated) | 1.58 µM (active) | –
O=C(Cc1cccs1)NCCc1ccc(Cl)cc1 | 4.47 µM (active) | –
CCOC(=O)C1=C(NC(=S)NC(=O)c2ccccc2)c2ccccc2CC1(C)CC (configuration not stated) | 11.2 µM (active) | –
O=C(N/N=C/c1cccn1-c1ccc([N+](=O)[O-])cc1)c1cccnc1 | 10 µM (active) | –
Cc1cccc(C)c1Nc1c(-c2ccc(N3CCOCC3)cc2)nc2ncccn12 | 12.6 µM (active) | –
Cc1ccc(Oc2nc3ccccn3c(=O)c2/C=C(\C#N)C(=O)NC2CCS(=O)(=O)C2)c(C)c1 (configuration not stated) | 12.6 µM (active) | –
CCOc1ccc2c(c1)OC(c1ccccc1)(C(F)(F)F)NC2=O (configuration not stated) | 2 µM (active) | –
CC(CN1CCC(n2nccc2NC(=O)c2ccccc2Cl)CC1)c1ccccc1 (configuration not stated) | 15.8 µM (active) | –

— PubChem BioAssay AID504850 (National Center for Advancing Translational Sciences (NCATS), 2011)
